Records with an inconclusive call do not appear. Calls of active or inactive are those of the source. Calls follow the shape of the full dose curve.
Legend:
[1] = qHTS drug screen for cell cycle checkpoint inhibitors in PARPi-resistant BRCA-mutant ovarian cancer cell lines. (AID 1963452); conditions: PEO1/OlaR viability, CellTiter-Glo luminescence, 96 h, stronger effect = lower value
Summary of the method: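 PEO1, PEO4 and PEO1/OlaR ovarian cancer cells, 600 per well, exposed 96 h at 37C to a dilution series. Viability read by CellTiter-Glo luminescence, normalized to DMSO and empty wells; activity summarized as Z-AUC.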

[2] = qHTS for identification of novel therapeutic agents for treatment of microphthalmiaassociated transcription factor (MiT) renal cell carcinoma (RCC) (AID 1963991); conditions: CellTiter-Glo, 48 h, stronger effect = lower value
Summary of the method: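 Curves over 11 concentrations were fitted to CellTiter-Glo luminescence, scaled between empty wells (0%) and DMSO (100%) viability. Cells were UOK109, UOK124 and UOK145 TFE3-fusion RCC lines at 500/well, exposed 48 hours at 37 C.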

[3] = measured here: PEO1 parental Z-AUC
[4] = TFE3-RCC UOK109 viability, measured here: UOK109 Z-AUC
[5] = TFE3-RCC viability, measured here: UOK124 Z-AUC
[6] = TFE3-RCC viability, measured here: UOK145 Z-AUC

Structure (SMILES) | Z-AUC [1] | Z-AUC [1, 3] | Z-AUC ([1]; measured here: PEO4 Z-AUC) | z-score [2, 4] | z-score [2, 5] | z-score [2, 6]
C=CC(=O)Nc1cccc(Sc2nc(Nc3ccc(N4CCN(C)CC4)cc3)ncc2Cl)c1 | -0.713 (inactive) | 0.0484 | 0.0662 |  |  | 
CC(C)C[C@@H](C(=O)N[C@H](C(=O)OC1CCCC1)c1ccccc1)[C@H](O)C(=O)NO | -0.457 (inactive) | -0.511 | -0.774 |  |  | 
Fc1ccc(CNc2ncnc3ccc(F)cc23)cc1 | -0.894 (inactive) | -1.29 | -1.17 |  |  | 
OC(c1cc(C(F)(F)F)nc2c(C(F)(F)F)cccc12)C1CCCCN1 (stereo not drawn) | 0.945 (inactive) | 0.285 | 0.429 |  |  | 
CCc1cccc(CC)c1NC(=O)N1Cc2[nH]nc(NC(=O)c3ccc(N4CCN(C)CC4)cc3)c2C1 | -0.0238 (inactive) | 0.421 | -0.125 |  |  | 
CCOc1ccccc1N=Nc1c(C)[nH]n(-c2nc(-c3ccccc3)cs2)c1=O | 1.3 (inactive) | 1.25 | 1.22 |  |  | 
C[C@@]1(c2cc(-c3cncnc3)c(F)cc2F)CCSC(N)=N1 | 0.854 (inactive) | 0.822 | 0.652 |  |  | 
COc1cc(Nc2nc3ccccc3nc2NS(=O)(=O)c2ccc(NC(=O)c3ccc(C)c(OC)c3)cc2)cc(OC)c1 | -0.848 (inactive) | -0.462 | -0.582 |  |  | 
CNC(=O)[C@H](Cc1ccccc1)NC(=O)[C@H](CC(C)C)[C@H](CSc1cccs1)C(=O)NO | -0.0435 (inactive) | -0.157 | 0.653 |  |  | 
COc1ccc(-c2oc3c(CC=C(C)C)c(O)cc(O)c3c(=O)c2O)cc1 | 0.707 (inactive) | 0.584 | 0.876 |  |  | 
CCCC1OC2C[C@@H]3[C@H]4CCC5=CC(=O)C=C[C@]5(C)[C@H]4C(O)C[C@]3(C)[C@]2(C(=O)CO)O1 (stereo partly drawn) | -0.0333 (inactive) | 0.534 | -0.396 |  |  | 
COc1cc2nccc(Oc3ccc(NC(=O)Nc4cc(C)on4)c(Cl)c3)c2cc1OC | -0.11 (inactive) | 0.0474 | 0.0316 |  |  | 
Cn1cc(-c2ccc3nnc(Sc4ccc5ncccc5c4)n3n2)cn1 | 1.3 (inactive) | 1.65 | 1.9 |  |  | 
CN[C@@H](C)[C@H]1[C@H](O)C[C@@]2(C)[C@@H]3CC[C@H]4C(C)(C)[C@@H](NC)CC[C@@]45C[C@@]35CC[C@]12C | 0.117 (inactive) | 0.364 | 0.673 |  |  | 
CCCCCCCCCCCCCC(=O)N[C@H](CO)[C@H](O)c1ccc([N+](=O)[O-])cc1 | 1.33 (inactive) | 1.09 | 1.02 |  |  | 
O=C1CCCC(=O)C1C(=O)c1ccc(C(F)(F)F)cc1[N+](=O)[O-] | 0.835 (inactive) | 1.44 | 0.656 |  |  | 
CCn1c(-c2nonc2N)nc2cncc(CNC3CCNCC3)c21 | -0.284 (inactive) | 0.212 | 0.661 |  |  | 
COc1cc2nccc(Oc3ccc(NC(=O)Nc4ccc(F)cc4F)c(F)c3)c2cc1OC | 0.868 (inactive) | 0.566 | 0.26 |  |  | 
CC(C)(O)CC(=O)NCCn1ccc2ncnc(Nc3ccc(Oc4cccc(C(F)(F)F)c4)c(Cl)c3)c21 | 0.0129 (inactive) | -0.0981 | -0.515 |  |  | 
Cc1ccc2c(c1)C(=O)[C@]1(O)CCN(c3ccccc3)C1=N2 | 1.54 (inactive) | 1.18 | 1.07 |  |  | 
CNC1CCC(N(Cc2cccc(-c3ccncc3)c2)C(=O)c2sc3ccccc3c2Cl)CC1 (stereo not drawn) | 0.143 (inactive) | 0.312 | 0.329 |  |  | 
Cc1ccc(NC(=O)c2cccc(N(C)C)c2)cc1NC(=O)c1ccc(O)cc1 | 1.75 (inactive) | 1.05 | 0.905 |  |  | 
O=C(O)Cc1cccc(OCCCN(Cc2cccc(C(F)(F)F)c2Cl)CC(c2ccccc2)c2ccccc2)c1 | -0.299 (inactive) | 0.225 | 0.165 | -0.604 | 0.0786 | 0.416
Cn1c(=O)c(-c2c(Cl)cccc2Cl)cc2cnc(Nc3cccc(C(=O)O)c3)nc21 | 0.595 (inactive) | 0.413 | 0.693 |  |  | 
CN1C(=O)C[C@H](C(=O)N[C@@H](Cc2cnc[nH]2)C(=O)N2CCC[C@@H]2C(N)=O)NC1=O | 0.875 (inactive) | 1.25 | 1.02 | 0.71 | 0.308 | 0.628
O[C@@H](COc1cccc2ncccc12)CN1CCN(C2c3ccccc3[C@@H]3[C@H](c4ccccc42)C3(F)F)CC1 (stereo partly drawn) | -1.07 (inactive) | -1.13 | -0.777 |  |  | 
O=C(c1ccc(C(=O)N2CCC(N3CCCC3)CC2)c(Nc2ccccc2)c1)N1CCC(N2CCCC2)CC1 | 0.276 (inactive) | 0.308 | 0.42 | 0.9 | 1.07 | 0.591
Cc1cc(OCCCS(C)(=O)=O)cc(C)c1-c1cccc(COc2ccc3c(c2)OC[C@H]3CC(=O)O)c1 | -0.127 (inactive) | 0.128 | 0.794 | 0.542 | 0.159 | 0.614

Structure (SMILES) | Z-AUC [1] | Z-AUC [1, 3] | Z-AUC ([1]; measured here: PEO4 Z-AUC) | z-score [2, 4] | z-score [2, 5] | z-score [2, 6]
Cc1cccc(Nc2nc(N[C@@H]3CCCC[C@H]3N)ncc2C(N)=O)c1 | -0.597 (inactive) | -0.615 | -0.03 |  |  | 
Cc1ccc(S(=O)(=O)OCC(=O)Nc2ccc(C(=O)O)c(O)c2)cc1 | 1.67 (inactive) | 1.37 | 1.35 | -0.0907 | 0.585 | -0.321
CCCCC[C@H](O)C=C[C@H]1[C@H](O)CC(=O)[C@H]1CC=CCCCC(=O)O | 1.09 (inactive) | 0.516 | 0.73 | 1.12 | 0.597 | 0.962
CC[C@H](C=C[C@@H](C)[C@H]1CC[C@H]2[C@@H]3CC=C4C[C@@H](O)CC[C@]4(C)[C@@H]3CC[C@]12C)C(C)C | 0.764 (inactive) | 1.79 | 1.84 | 0.875 | 0.915 | 1.02
CC(C)C[C@@H](N)[C@H](O)C(=O)N[C@H](C(=O)N[C@H](C(=O)N[C@@H](CC(=O)O)C(=O)O)C(C)C)C(C)C | -0.687 (inactive) | -0.6 | -0.277 | 0.245 | 0.596 | -0.2
C[C@@H]1C[C@H]2[C@@H]3CCC4=CC(=O)C=C[C@]4(C)[C@@]3(F)[C@@H](O)C[C@]2(C)[C@@]1(O)C(=O)CO | 0.337 (inactive) | 1.75 | 0.58 | 0.745 | 0.108 | -1.45
CNc1nc(Nc2ccc(C(=O)N3CCOCC3)cc2OC)ncc1Cl | -0.915 (inactive) | -0.00443 | 0.143 | 0.622 | -0.0223 | 0.626
CC(C)(F)C[C@H](N[C@@H](c1ccc(-c2ccc(S(C)(=O)=O)cc2)cc1)C(F)(F)F)C(=O)NC1(C#N)CC1 | -0.727 (inactive) | 1.36 | 0.322 |  |  | 
NCC1CCC(C(=O)O)CC1 (stereo not drawn) | -0.425 (inactive) | -0.68 | -0.142 | 0.68 | 0.972 | 0.669
CC1=C(C(=O)Nc2cc3cn[nH]c3cc2F)C(c2ccc(C(F)(F)F)cc2)CC(=O)N1 (stereo not drawn) | -0.362 (inactive) | -0.272 | -0.273 | 0.673 | 0.25 | 0.771
CCCCOCCOc1nc(-c2ccc(C(=O)O)c(F)c2)sc1C | 1.12 (inactive) | 0.866 | 0.696 | 1.12 | 0.152 | 0.316
Cc1cc(NC(=O)Nc2ccc(N(C)C)cc2)c2cc(F)cc(F)c2n1 | -0.154 (inactive) | -0.66 | -0.472 | 1.14 | 0.89 | 1.08
CCC[C@H](N[C@@H](C)C(=O)N1[C@@H]2CCCC[C@H]2C[C@H]1C(=O)O)C(=O)OCC | -0.443 (inactive) | -0.451 | -0.177 | 0.586 | 0.337 | 0.752
Cc1ccc(NC(=O)c2ccc(CN3CCN(C)CC3)cc2)cc1Nc1nc(-c2cccnc2)cs1 | -0.78 (inactive) | -0.735 | -0.741 |  |  | 
CCOC(=O)N1c2ccc(C(F)(F)F)cc2[C@@H](N(Cc2cc(C(F)(F)F)cc(C(F)(F)F)c2)C(=O)OC)C[C@H]1CC | -1 (inactive) | 0.195 | -0.682 | 0.825 | 0.72 | 0.57
c1ccc(CNc2nc(N3CCOc4ccccc43)nc3c2CCCC3)cc1 | 0.483 (inactive) | 0.277 | 1.17 | 0.901 | 0.197 | 0.631
C[C@H]1COC2=C1C(=O)C(=O)c1c2ccc2c1CCCC2(C)C | 1.69 (inactive) | 1.64 | 1.41 | -0.0604 | -0.0946 | -0.271
NC[C@H]1O[C@H](O[C@@H]2[C@@H](O)[C@@H](O[C@H]3O[C@H](CO)[C@@H](O)[C@H](N)[C@@H]3O)[C@H](N)C[C@@H]2N)[C@H](O)[C@@H](O)[C@H]1O | 1.2 (inactive) | 0.776 | 0.763 | 1.51 | 0.542 | 0.0704
COc1ccc(-c2nc3ccc(C4=NNC(=O)CC4C)cc3[nH]2)cc1 (stereo not drawn) | -0.406 (inactive) | -0.248 | 0.0118 | 0.403 | 0.3 | 0.145
CN1CCN(c2cccc(Nc3nc4c(-c5ccc(S(C)(=O)=O)cc5)cccn4n3)c2)CC1 | 0.515 (inactive) | 0.358 | 0.131 |  |  | 
CCCCC(F)(F)[C@@]1(O)CC[C@H]2[C@H](CC(=O)[C@@H]2CCCCCCC(=O)O)O1 | -0.514 (inactive) | 0.401 | 0.738 | 0.852 | 0.425 | 0.602
C[C@H](c1ccc(F)cc1CCCC(=O)O)N(c1cc(F)ccc1F)S(=O)(=O)c1ccc(Cl)cc1 | -0.634 (inactive) | -0.271 | -0.797 | 0.174 | -0.0423 | -0.497
N[C@@H](CC(=O)N1CCn2c(nnc2C(F)(F)F)C1)Cc1cc(F)c(F)cc1F | 0.69 (inactive) | 0.734 | 0.789 | 0.736 | 0.907 | 0.666
O=C(CO)N1CCC(c2[nH]nc(-c3ccc(Cl)cc3)c2-c2ccncn2)CC1 | -0.00709 (inactive) | 0.349 | 0.147 |  |  | 
C#CCN(C)CC1=Cc2ccccc2Oc2ccccc21 | -0.343 (inactive) | -0.493 | -0.09 | -0.41 | 0.413 | -1.17
CC(NCCc1ccc(O)cc1)C(O)c1ccc(O)cc1 (stereo not drawn) | -0.504 (inactive) | 0.762 | 0.7 | 0.72 | 0.96 | 2.38
Cc1ccccc1C(C(=O)NC1CCCCC1)N(C(=O)CNc1ccc(C#N)cc1)c1cccc(F)c1 (stereo not drawn) | 0.169 (inactive) | 0.0819 | 0.0144 | 0.515 | 0.305 | 0.632
